Here are results for seven molecules from PubChem BioAssay (NCI).

Molecules are shown by their SMILES. Compounds without any hit were thinned out: in the full panel of roughly 83,000, 20% have a hit.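 Assay: single dose, 48 h. Readout: percent growth (0 = no net growth; negative = cell death). Active: <10.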 Unmarked numbers belong to inactive results. Active and inactive are the calls of the source.

Test systems include NCI-H23 lung; NCI-H226 lung; NCI-H322M lung; HOP-62 NSCLC; NCI-H460 lung; HOP-92 NSCLC; NCI-H522 lung; A549/ATCC NSCLC; 786-0 renal; COLO 205 colon; DU-145 prostate; K-562 leukemia; MALME-3M melanoma; MDA-MB-231 breast; RXF 393 renal; SF-268 CNS; SF-295 CNS; SF-539 CNS; UACC-257 melanoma; M14 melanoma.
Test in all cases: NCI-60 one-dose screen, 48 h (100 = growth as untreated, 0 = no growth, -100 = all killed)
Conditions in all cases: 10 µM

Consider `Fc1cc(-c2ncc(-c3cc(F)c(F)c(F)c3)c(NC3CCCCCC3)n2)cc(F)c1F`, for which the growth is 102% in the experiment with NCI-H23 lung; 95.9% in the experiment on NCI-H226 lung; 102% in the experiment with NCI-H322M lung; 122% with HOP-62 NSCLC; 102% in the experiment on NCI-H460 lung; 88.8% in the experiment on HOP-92 NSCLC. Further, the growth was 120% with NCI-H522 lung; 85.6% with A549/ATCC NSCLC; 98.3% in the experiment with 786-0 renal; 115% with COLO 205 colon; 105% with DU-145 prostate; 101% in the experiment with K-562 leukemia. The growth in the experiment with MALME-3M melanoma was 140%; with MDA-MB-231 breast, 104%; in the experiment with RXF 393 renal it was 96.1%; with SF-268 CNS it was 107%; in the experiment on SF-295 CNS it was 90.1%; in the experiment with SF-539 CNS, 105%. Besides, the growth is 87.6% in the experiment on UACC-257 melanoma and 109% in the experiment on M14 melanoma.

On to `CCCCCCCCCCCCCCCCn1cc[n+](C)c1`, for which the growth was -51.9% (active) with NCI-H23 lung; -60.5% (active) with NCI-H226 lung; 8.28% (active) in the experiment on NCI-H322M lung; -82.7% (active) in the experiment with HOP-62 NSCLC; -87.9% (active) with NCI-H460 lung; -80.2% (active) in the experiment on HOP-92 NSCLC. Besides, the growth in the experiment on NCI-H522 lung is -87.4% (active); with A549/ATCC NSCLC, -50.9% (active); in the experiment with 786-0 renal, -90.4% (active); in the experiment on COLO 205 colon, -46% (active); with DU-145 prostate, -100% (active); in the experiment with K-562 leukemia, 72.6%. Further, the growth with MALME-3M melanoma was -73.7% (active); in the experiment with MDA-MB-231 breast it was -93.9% (active); in the experiment with RXF 393 renal, -66.2% (active); with SF-268 CNS it was -23% (active); in the experiment on SF-295 CNS, -39.5% (active); with SF-539 CNS, -98.6% (active). Also, the growth was -61.1% (active) with UACC-257 melanoma and -77.4% (active) with M14 melanoma.

With `Cc1cc2cc3c(=O)[nH]c(=O)cc-3n(CC(O)C(O)C(O)CO)c2cc1C` (stereo not given), the growth was 106% in the experiment on NCI-H23 lung; 110% in the experiment with NCI-H226 lung; 119% in the experiment on NCI-H322M lung; 81.1% in the experiment with HOP-62 NSCLC; 101% in the experiment on NCI-H460 lung; 111% in the experiment with HOP-92 NSCLC. The growth in the experiment with NCI-H522 lung is 96.2%; in the experiment on A549/ATCC NSCLC it was 97.8%; with 786-0 renal, 103%; with COLO 205 colon it was 93.1%; with DU-145 prostate, 95.5%; in the experiment on K-562 leukemia, 108%. Besides, the growth in the experiment on MALME-3M melanoma was 104%; in the experiment with MDA-MB-231 breast, 109%; in the experiment with RXF 393 renal, 115%; with SF-268 CNS it was 108%; in the experiment with SF-295 CNS it was 97.6%; in the experiment on SF-539 CNS, 107%. Also, the results for the growth in the experiment on UACC-257 melanoma and in the experiment with M14 melanoma were 110% and 107%, respectively.

As for `O=C(CCl)N1c2ccccc2Sc2ccc3ccccc3c21`, the growth in the experiment on NCI-H23 lung is -76.5% (active); with NCI-H226 lung, 34.4%; in the experiment on NCI-H322M lung, 65.9%; in the experiment on HOP-62 NSCLC it was -77.8% (active); in the experiment with NCI-H460 lung, -35.4% (active); in the experiment on HOP-92 NSCLC, -78.3% (active). For the same molecule, the growth in the experiment on NCI-H522 lung is -81.1% (active); with A549/ATCC NSCLC, 38%; in the experiment with 786-0 renal it was -62.8% (active); in the experiment on COLO 205 colon, -76.3% (active); in the experiment on DU-145 prostate, -90.8% (active); in the experiment on K-562 leukemia, -0.331% (active). Also, the growth in the experiment on MALME-3M melanoma was -43.4% (active); with MDA-MB-231 breast, -72.5% (active); in the experiment with RXF 393 renal, -33.4% (active); with SF-268 CNS it was -59.4% (active); in the experiment with SF-295 CNS it was -2.09% (active); in the experiment with SF-539 CNS, -60.9% (active). Moreover, the growth in the experiment with UACC-257 melanoma was -36.6% (active); in the experiment with M14 melanoma, -52.1% (active).

For `O=C(O)CN1C(=O)C=CC1=O`, the growth in the experiment with NCI-H23 lung is 106%; in the experiment with NCI-H226 lung, 108%; in the experiment on NCI-H322M lung, 90.9%; in the experiment on HOP-62 NSCLC, 107%; in the experiment with NCI-H460 lung it was 107%; with HOP-92 NSCLC, 111%. The growth in the experiment with NCI-H522 lung is 103%; in the experiment on A549/ATCC NSCLC, 108%; in the experiment on 786-0 renal it was 103%; in the experiment on COLO 205 colon, 94.8%; in the experiment on DU-145 prostate, 104%; in the experiment with K-562 leukemia, 96.4%. The growth in the experiment with MALME-3M melanoma was 97.7%; with MDA-MB-231 breast it was 107%; with RXF 393 renal it was 98.9%; in the experiment on SF-268 CNS it was 94.4%; with SF-295 CNS, 103%; in the experiment on SF-539 CNS it was 96.2%. Further, the growth was 115% in the experiment with UACC-257 melanoma and 106% in the experiment on M14 melanoma.

As to `N#Cc1ccc(-n2cnc(NC(=O)[C@H]3CCN(C#N)C3)c2)cc1`, the growth in the experiment with NCI-H23 lung was 19.8%; in the experiment on NCI-H226 lung it was 26.4%; in the experiment on NCI-H322M lung, 43.5%; in the experiment on HOP-62 NSCLC it was 23%; in the experiment on NCI-H460 lung, 15.3%; in the experiment on HOP-92 NSCLC, 42%. Moreover, the growth was -37.8% (active) with NCI-H522 lung; 23.8% with A549/ATCC NSCLC; 23.7% in the experiment with 786-0 renal; -55.3% (active) in the experiment with COLO 205 colon; 29.7% with DU-145 prostate; 17.8% in the experiment on K-562 leukemia. The growth with MALME-3M melanoma was -14.1% (active); in the experiment with MDA-MB-231 breast it was 14.8%; with RXF 393 renal, -54.8% (active); with SF-268 CNS it was 29.9%; with SF-295 CNS it was 42%; in the experiment with SF-539 CNS, -9.26% (active). The growth in the experiment with UACC-257 melanoma is 42.3%; with M14 melanoma, 29.1%.

On to `O=S(=O)(O)C1(O)CCCCC1`, for which the growth in the experiment with NCI-H23 lung is 93.3%; in the experiment on NCI-H226 lung, 95.4%; in the experiment with NCI-H322M lung it was 89.5%; in the experiment with HOP-62 NSCLC, 81.8%; in the experiment with NCI-H460 lung, 48%; in the experiment on HOP-92 NSCLC it was 101%. The growth in the experiment with NCI-H522 lung is 91.7%; in the experiment with A549/ATCC NSCLC, 98.9%; with 786-0 renal it was 102%; with COLO 205 colon it was 96.1%; in the experiment with DU-145 prostate it was 54.1%; with K-562 leukemia, 85.3%. The growth in the experiment with MALME-3M melanoma was 86.9%; in the experiment with MDA-MB-231 breast, 84.4%; with RXF 393 renal, 89.4%; with SF-268 CNS, 104%; in the experiment with SF-295 CNS, 82.5%; in the experiment with SF-539 CNS, 84%. For the same molecule, the growth in the experiment on UACC-257 melanoma was 102%; with M14 melanoma it was 91.2%.
